TIM10 inh: growth inhibitors of isogenic TIM10 control yeast, primary screen, counter-screen for tim10-1 yeast inhibitor project, luminescence, uHTS; S. cerevisiae TIM10 strain growth, BacTiter-Glo luminescence, 24 h; inhibition, % at 10 µM; actives 1.4% (n = 330,000); AID 463195, 2010;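 active = inhibition of 40% or more at the single tested concentration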;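 also: wild-type TIM10 isogenic control strain grown at permissive 25 °C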
tim10-1 inh: growth inhibitors of tim10-1 mutant yeast, primary screen, luminescence, uHTS. AID 463190, 2010. actives 2.2% (n = 330,000). inhibition, % at 20 µM. S. cerevisiae tim10-1 ts strain growth, BacTiter-Glo, 24 h;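 active = inhibition of at least 40%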;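 also: mutant grown at 25 °C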
NLRP3 yeast inh: NALP3 inflammasome inhibitors in reconstituted yeast, primary screen, luminescence, uHTS. Yeast reconstituted NLRP3/ASC/caspase-1, beta-gal luminescence, 24 h. inhibition, % at 10 µM. actives 0.39% (n = 330,000);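 active = inhibition of 50% or more; inactive = inhibition below 50%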
NALP1 yeast inh: NALP1 inflammasome inhibitors in reconstituted yeast, colorimetric, S. cerevisiae, triplicate retest; inhibition, % at 10 µM; S. cerevisiae NALP1/ASC/caspase-1 growth, X-gal OD620, 72 h; actives 0.61% (n = 280,000); in the data active = inhibition mostly above about 24%, no sharp cut-off; inactive = mostly below about 32%
tim23-1 inh: growth inhibitors of tim23-1 mutant yeast, primary screen, luminescence, uHTS. S. cerevisiae tim23-1 growth, BacTiter-Glo luminescence, 24 h. AID 463212, 2010. actives 1.3% (n = 330,000). inhibition, % at 20 µM;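 active = growth inhibition of the mutant yeast at or above 50%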;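 also: temperature-sensitive mutant grown at 25 °C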
PfHsp90 set2: growth inhibition of PfHsp90-expressing yeast, primary screen, antimalarial PfHsp90 inhibitor project, S. cerevisiae, BacTiter-Glo luminescence, single point, set 2; BacTiter-Glo ATP, 48 h; yeast lacking PDR1 and PDR3 efflux regulators; inhibition, % at 9.4 µM; actives 0.32% (n = 310,000);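 active = every replicate shows inhibition above about 80%, whatever the replicate mean, limit read from the data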
tim23-1 conf: tim23-1 mutant yeast growth inhibitors, confirmation, luminescence, single concentration | AID 463218, 2010 | actives 83% (n = 4,400) | inhibition, % at 20 µM | shares compounds with tim23-1 inh | S. cerevisiae tim23-1 growth, BacTiter-Glo luminescence, 24 h;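 active = inhibition above about 39% in either of two replicate wells at 20 µM, limit read from the data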;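 also: temperature-sensitive tim23-1 mutant grown at 25 °C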
Of the large screens only hits and unclear results are named; the others gave an inactive call (follow-up assays come after a bar, where shown). Only some compounds are listed: those with a hit (about 4.2% of all), similar ones and a draw of the others.

COc1ccc(C(=O)OCC(=O)NC2CCCCCCC2)cc1OC	none (no result: NALP1 yeast inh)
Cc1nnc(SCC(=O)NC2CC2)s1	none
O=S(=O)(Nc1ccc(-n2cnnn2)cc1)c1cccc(Cl)c1	none (no result: NALP1 yeast inh, PfHsp90 set2)
CC(=O)n1cc(N(C(=O)CCl)c2ccc(C)cc2)c2ccccc21	tim23-1 inh 69 | tim23-1 conf inactive
O=C1C(NS(=O)(=O)c2cccs2)=C(N2CCN(Cc3ccccc3)CC2)C(=O)c2ccccc21	tim23-1 inh 52.7 (no result: NALP1 yeast inh) | tim23-1 conf inactive
O=C(Nc1ccc(NC(=O)c2ccc3c(c2)OCCO3)cc1)c1ccccc1	none
C#CCSc1nncn1C(=O)/C=C/c1ccccc1	tim23-1 inh 52.1 (no result: PfHsp90 set2) | tim23-1 conf 76.8
CC[C@@H]1C(c2ccccc2)=NN(c2ccc(Br)cc2)[C@H]1C(=O)N1CCOC1=O	tim23-1 inh 58.1 (no result: NLRP3 yeast inh, NALP1 yeast inh) | tim23-1 conf inactive
COc1ccccc1N(CC(=O)Nc1cc(C)on1)S(=O)(=O)c1cccc(C(F)(F)F)c1	none (no result: NALP1 yeast inh)
COc1ccc(CCNC(=S)Nc2cccc(C)c2C)cc1	tim23-1 inh 50.5 (no result: PfHsp90 set2) | tim23-1 conf inactive
Cc1cccc(C(=O)N/N=C/c2coc3ccccc3c2=O)c1	none
Cc1ccc(/C=N/NC(=O)c2cccs2)s1	none
Cc1occc1C(=O)N/N=C/C(Br)=C/c1ccccc1	tim23-1 inh 54.6 | tim23-1 conf 75.4
Cc1[nH][nH]c(=O)c1C(c1ccc(-c2ccc(Cl)c(Cl)c2)o1)c1c(C)[nH][nH]c1=O	tim23-1 inh 75 | tim23-1 conf 46
Cc1cccc(C2=NN(c3ccccc3)[C@H](CO)[C@H]2c2ccc(Cl)cc2)c1	tim23-1 inh 51 (no result: NLRP3 yeast inh, NALP1 yeast inh) | tim23-1 conf inactive
Cc1ccc(C(=O)Nc2nc(COc3ccccc3)cs2)s1	tim23-1 inh 51.7 (no result: NALP1 yeast inh) | tim23-1 conf inactive
CCOc1ccc(-c2nc(N)ncc2-c2ccc(Cl)cc2)c(O)c1	tim23-1 inh 54.2 | tim23-1 conf inactive
NC(N)=N/N=C/c1ccc(OCc2ccccc2Cl)cc1	NALP1 yeast inh 28.1, tim23-1 inh 58.9 | tim23-1 conf 43.9
O=C(N/N=C/c1cc(Cl)cc(Cl)c1O)c1ccncc1	tim23-1 inh 54 | tim23-1 conf 62
Cc1nc(Nc2ccccc2)sc1C(=O)c1ccccc1	none
Cc1ccc(-c2nnnn2-c2ccccc2C(=O)O)cc1	none (no result: NALP1 yeast inh)
CCOc1nc2ccccc2cc1C=O	tim23-1 inh 72.3 | tim23-1 conf 59.0
COC(=S)Nc1cccc(C(F)(F)F)c1	none
O=C(N/N=C/c1ccc(Cl)cc1Cl)c1ccncc1	none
Fc1ccc(C2CCCN2Cc2nc(Cc3ccccc3)no2)cc1 (stereo not given)	none
Cc1cc(NC(=O)COc2ccccc2)n(-c2ccccc2)n1	none
c1ccc2c3c([nH]c2c1)-c1[nH]ncc1CC3	tim23-1 inh 60.7 | tim23-1 conf inactive
CC(C)C[C@H]1CNC(=S)N1CC1CCN(CCCCc2ccccc2)CC1	none (no result: TIM10 inh, tim10-1 inh, NLRP3 yeast inh, NALP1 yeast inh, tim23-1 inh)
O=C(Oc1ccc(Cl)c2cccnc12)c1ccco1	tim23-1 inh 51.8 | tim23-1 conf 45.7
COc1ccc([N+](=O)[O-])cc1NC(=O)CSCc1cc(C)cc(C)c1	none
CCOc1ccc(-c2nc(N)ncc2-c2ccc(OC)cc2)c(O)c1	none
COC(=O)c1ccc(C(=O)NC2CCCc3c2cnn3-c2cc(F)cc(F)c2)nc1 (stereo not given)	none
O=C(Sc1n[nH]c(=O)[nH]c1=O)c1ccccc1	none (no result: TIM10 inh, tim10-1 inh, NLRP3 yeast inh, NALP1 yeast inh, tim23-1 inh)
COc1cc(OC)cc(-c2cc3ccc(OC)cc3cn2)c1	tim23-1 inh 51.2 (no result: NALP1 yeast inh) | tim23-1 conf 54.5
Fc1ccccc1NC(=S)NCCc1ccc(Cl)cc1	tim23-1 inh 55.1 | tim23-1 conf 55.2
COc1cc(C(=O)n2cnc3ccccc32)c([N+](=O)[O-])cc1OC	none

High-throughput results as filed in PubChem BioAssay.
